The source of these data is PubChem BioAssay (EPA / NIEHS).

Structures are written as SMILES. Inconclusive results are not listed. Where a structure was tested more than once in an assay, its records may differ in their call. The source made the active and inactive calls. The calls were made as follows, unless noted: active = hit-call score of the fitted dose curve at least 0.9, where 1 is the maximum; inactive = score below 0.9.

Test [1] addresses Oxysterols receptor LXR-beta (Homo sapiens) (UniProt P55055). The test can be described thus: ATG_LXRb_TRANS: Attagene TRANS-FACTORIAL HepG2 Assay for human Liver X Receptor beta (LXRb) (AID 2282981; active = hit-call score of the fitted dose curve at least 0.9, where 1 is the maximum). To be noted: HepG2 Attagene TRANS GAL4-LXRb reporter, mRNA. The essentials:
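After 24 h of chemical treatment, transfected HepG2 cells yield total RNA; reporter cDNA is PCR-amplified, FAM-labelled, HpaI-cut and run on capillary electrophoresis. Signal reflects chimeric LXRb-Gal4 activity on GAL4-UAS reporters.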

A short description of test [2]: ATG_M_06_TRANS: Attagene TRANS-FACTORIAL HepG2 Assay for M06 Transcription Factor (Internal Marker) (AID 2282983; active = hit-call score of the fitted dose curve at least 0.9, where 1 is the maximum). To be noted: HepG2 Attagene TRANS M06 internal marker reporter. The essentials: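 Multi-reporter-transfected HepG2, 24 h treatment; reporter transcripts quantified via RT-PCR, primer-extension labelling and CE. DMSO-normalized gain-of-signal fit.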
Test [3] can be described thus: ATG_M_32_TRANS: Attagene TRANS-FACTORIAL HepG2 Assay for M32 Transcription Factor (Internal Marker) (AID 2282984; active = hit-call score of the fitted dose curve at least 0.9, where 1 is the maximum;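 also: transcript level of a background control reporter unit measured by RT-PCR and capillary electrophoresis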). Particulars: HepG2 Attagene TRANS M32 internal marker reporter. The essentials:
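Cell-based TRANS-format assay in HepG2: exogenous chimeric GAL4 reporter units transiently expressed, compounds applied 24 h. Reporter mRNA detected by RT-PCR plus capillary electrophoresis; this readout is an internal background marker.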

The target in test [4] is Nuclear receptor subfamily 4 group A member 2 (Homo sapiens) (UniProt P43354). In words: ATG_NURR1_TRANS: Attagene TRANS-FACTORIAL HepG2 Assay for human Nuclear Receptor Related Protein 1 (NURR1) (AID 2282985; active = hit-call score of the fitted dose curve at least 0.9, where 1 is the maximum). Particulars: HepG2 Attagene TRANS reporter, mRNA readout. The essentials: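 Measures transcriptional activation by an exogenous NR-Gal4 chimera in transfected HepG2 liver cells. After 24 h, reporter RNA is reverse-transcribed, amplified and resolved by capillary electrophoresis; DMSO defines baseline.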
Nuclear receptor subfamily 4 group A member 2 (Homo sapiens), sequence (P43354 whole entry, looked up, the tested form may be a part): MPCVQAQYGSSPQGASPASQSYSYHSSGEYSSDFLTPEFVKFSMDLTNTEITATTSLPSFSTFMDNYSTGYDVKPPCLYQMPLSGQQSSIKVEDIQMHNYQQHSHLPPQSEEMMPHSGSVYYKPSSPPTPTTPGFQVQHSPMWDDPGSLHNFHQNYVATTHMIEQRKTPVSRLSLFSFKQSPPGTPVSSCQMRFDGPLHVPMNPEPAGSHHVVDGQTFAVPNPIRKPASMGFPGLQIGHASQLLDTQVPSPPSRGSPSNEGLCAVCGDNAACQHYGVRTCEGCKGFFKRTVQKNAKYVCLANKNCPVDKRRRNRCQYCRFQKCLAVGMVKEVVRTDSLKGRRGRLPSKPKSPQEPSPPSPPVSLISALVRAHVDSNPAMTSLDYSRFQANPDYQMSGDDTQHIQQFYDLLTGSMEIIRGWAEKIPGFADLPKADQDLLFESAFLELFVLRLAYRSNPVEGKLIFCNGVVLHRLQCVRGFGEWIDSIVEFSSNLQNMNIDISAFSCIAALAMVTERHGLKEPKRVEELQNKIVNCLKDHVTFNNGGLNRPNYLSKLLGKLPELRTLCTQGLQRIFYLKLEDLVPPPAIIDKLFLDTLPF

The target of test [5] is Transcriptional activator Myb (Homo sapiens) (UniProt P10242). The test can be described thus: ATG_Myb_CIS: Attagene CIS-FACTORIAL HepG2 Assay for human Myeloblastosis (Myb) Proto-Oncogene Transcription Factor (AID 2282986). Particulars: HepG2 Attagene CIS-FACTORIAL Myb reporter transcription; actives raise or lower the signal. The method in brief: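 After 24 h of compound dosing, total RNA from transfected HepG2 cells is reverse-transcribed and the reporter sequences amplified, labeled and separated by capillary electrophoresis. Values come from bidirectional fitting against DMSO.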
Transcriptional activator Myb (Homo sapiens), sequence (P10242 whole entry, looked up): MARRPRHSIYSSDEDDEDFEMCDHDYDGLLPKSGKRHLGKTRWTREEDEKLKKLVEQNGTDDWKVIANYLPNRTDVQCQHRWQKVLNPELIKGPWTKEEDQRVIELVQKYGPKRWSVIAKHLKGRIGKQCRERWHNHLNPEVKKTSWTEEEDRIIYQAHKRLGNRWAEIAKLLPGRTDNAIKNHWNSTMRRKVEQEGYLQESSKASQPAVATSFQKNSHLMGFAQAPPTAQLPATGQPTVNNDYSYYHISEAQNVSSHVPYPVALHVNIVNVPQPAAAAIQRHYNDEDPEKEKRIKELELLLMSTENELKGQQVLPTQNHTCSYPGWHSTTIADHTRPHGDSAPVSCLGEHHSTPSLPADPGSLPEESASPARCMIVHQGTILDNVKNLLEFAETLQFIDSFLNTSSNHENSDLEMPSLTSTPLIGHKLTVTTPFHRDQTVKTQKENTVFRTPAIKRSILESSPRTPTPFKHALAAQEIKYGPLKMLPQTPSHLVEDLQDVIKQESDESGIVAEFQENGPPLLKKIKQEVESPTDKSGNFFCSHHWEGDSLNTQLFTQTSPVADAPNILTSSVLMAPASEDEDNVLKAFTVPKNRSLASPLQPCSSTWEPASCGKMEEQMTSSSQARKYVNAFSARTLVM

Test [6] has as its target Nuclear respiratory factor 1 (Homo sapiens) (UniProt Q16656). In words: ATG_NRF1_CIS: Attagene CIS-FACTORIAL HepG2 Assay for human Nuclear Respiratory Factor 1 (NRF1) Orphan Gene (AID 2282987). To be noted: HepG2 NRF1 cis-element reporter, Attagene multiplex; actives raise or lower the signal. The method in brief: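 Measured: fluorescent reporter-specific RT-PCR products from transfected HepG2 cells, separated by capillary electrophoresis. Exposure lasted 24 h. Analysis used bidirectional curve fitting with DMSO as negative control.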

Test [7] in a line: ATG_NFI_CIS: Attagene CIS-FACTORIAL HepG2 Assay for human Nuclear Factor I (NFI) (AID 2282989). Particulars: HepG2 cis-regulatory reporter, NFI response element transcription; actives raise or lower the signal. The method in brief: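 Reporter transcripts were measured by RT-PCR with fluorescent primer extension and capillary electrophoresis 24 h post-treatment. HepG2 cells carried transiently transfected cis-regulated reporter constructs reporting endogenous factor activity; gain or loss fitted against DMSO baseline.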

The target of test [8] is Myc proto-oncogene protein (Homo sapiens) (UniProt P01106). In words: ATG_Myc_CIS: Attagene CIS-FACTORIAL HepG2 Assay for human Myelocytomatosis (Myc) Proto-Oncogene Transcription Factor (AID 2282990). Particulars: HepG2, Attagene cis-reporter transcription factor activity; actives raise or lower the signal. The essentials:
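Cells of the HepG2 human liver line bear multiple cis-driven reporter transcription units. Reporter mRNA after 24 h exposure is reverse-transcribed, amplified, labelled and resolved by capillary electrophoresis, with gain- or loss-of-signal fitting relative to DMSO.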

Test [9] is described as follows: ATG_NF_kB_CIS: Attagene CIS-FACTORIAL HepG2 Assay for human Nuclear Factor Kappa B (NF-kB) (AID 2282991). To be noted: HepG2 Attagene cis-factorial NF-kB reporter mRNA; actives raise or lower the signal. The method in brief: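 Fluorescence of labelled RT-PCR products separated by capillary electrophoresis gives reporter mRNA levels from transfected HepG2 cells exposed 24 h; values are fitted in both directions relative to DMSO.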

A short description of test [10]: ATG_NRF2_ARE_CIS: Attagene CIS-FACTORIAL HepG2 Assay for human Nuclear Factor Erythroid 2 Related Factor 2 (NFR2) response to Antioxidant Response Elements (ARE) (AID 2282992). To be noted: HepG2 Attagene ARE/NRF2 reporter, transcription factor activity; actives raise or lower the signal. The method in brief:
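Using transiently transfected HepG2 cells exposed for 24 h, reporter mRNA levels were determined by RT-PCR with fluorescent primer extension and capillary electrophoresis, analysed for gain or loss of signal against DMSO.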

The nature of test [11]: ATG_Oct_MLP_CIS: Attagene CIS-FACTORIAL HepG2 Assay for human Octamer-Binding Transcription Factor (Oct) (AID 2282993). Particulars: HepG2 Attagene cis-factorial Oct reporter, mRNA; actives raise or lower the signal. The essentials: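 Readout is reporter transcript level from RT-PCR with fluorescent primer extension and capillary electrophoresis, fitted in both directions against DMSO. Transfected HepG2 reporter units report endogenous factor activity after 24 h dosing.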

Test [12] concerns the target Cellular tumor antigen p53 (Homo sapiens) (UniProt P04637). The test can be described thus: ATG_p53_CIS: Attagene CIS-FACTORIAL HepG2 Assay for human p53 Transcription Factor (AID 2282994). Particulars: HepG2 p53 cis-element reporter, Attagene mRNA; actives raise or lower the signal. The method in brief: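 In HepG2 cells, reporter transcription units under cis-regulatory promoters were transiently introduced. Following 24 h treatment, RNA was processed to labelled, digested cDNA fragments read by capillary electrophoresis; fitting was bidirectional versus DMSO.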

Test [13] concerns the target human Peroxisome Proliferator-activated Receptor alpha (PPARa), PPARA (gene 5465) (UniProt Q07869). The test can be described thus: ATG_PPARa_TRANS: Attagene TRANS-FACTORIAL HepG2 Assay for human Peroxisome Proliferator-activated Receptor alpha (PPARa) (AID 2283001; active = hit-call score of the fitted dose curve at least 0.9, where 1 is the maximum;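 as to AC50: potency for gain of reporter signal over DMSO so agonist or activator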). The method in brief: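 Transfected HepG2 cells treated with test chemical for 24 h. RNA isolated, reverse-transcribed with oligo(dT), PCR-amplified, FAM-labelled and HpaI-digested. Fragments sized by capillary electrophoresis; gain-of-signal fit relative to DMSO.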

Test [14] deals with human Peroxisome Proliferator-activated Receptor delta (PPARd), PPARD (gene 5467) (UniProt Q03181). In words: ATG_PPARd_TRANS: Attagene TRANS-FACTORIAL HepG2 Assay for human Peroxisome Proliferator-activated Receptor delta (PPARd) (AID 2283002; active = hit-call score of the fitted dose curve at least 0.9, where 1 is the maximum). The method in brief:
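Cell-based TRANS reporter: HepG2, transient MRTU transfection, 24 h exposure. Readout = reporter mRNA (RT-PCR/CE, 6-FAM). Gain-of-signal fit vs DMSO control.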

Test [15] has as its target Hepatocyte nuclear factor 4-alpha (Homo sapiens) (UniProt P41235). The test can be described thus: ATG_HNF4a_TRANS: Attagene TRANS-FACTORIAL HepG2 Assay for human Hepatocyte Nuclear Factor 4 alpha (HNF4a) (AID 2282982; active = hit-call score of the fitted dose curve at least 0.9, where 1 is the maximum). To be noted: HepG2 HNF4a transactivation reporter, mRNA readout. The method in brief: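 Multiplexed reporter assay: transfected HepG2, 24 h exposure, total RNA → oligo(dT) RT → PCR → 6-FAM extension → HpaI digest → CE fluorescence. DMSO = negative control.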

The nature of test [16]: BSK_3C_TissueFactor: BioMAP Diversity Plus: 3C Assay for Tissue Factor Biomarker Activity (AID 2282997). To be noted: BioMAP 3C HUVEC, tissue factor biomarker readout; actives raise or lower the signal. The essentials: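 In this endothelial system, HUVEC are treated for 24 h and Tissue Factor is assessed by ELISA, normalised to DMSO.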
Test [17] can be described thus: BSK_3C_uPAR: BioMAP Diversity Plus: 3C Assay for Urokinase-type plasminogen activator receptor (uPAR) Biomarker Activity (AID 2282998). Particulars: BioMAP 3C HUVEC, uPAR biomarker ELISA; actives raise or lower the signal. The method in brief: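 Cell-surface uPAR on HUVEC (3C system) read by ELISA at 24 h post-treatment, with DMSO as baseline and fitting in both directions. Parallel cultures stained with SRB to flag overt cytotoxicity.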

Test [18] in a line: BSK_3C_VCAM1: BioMAP Diversity Plus: 3C Assay for Vascular cell adhesion molecule 1 (VCAM1) Biomarker Activity (AID 2282999). Particulars: BioMAP 3C HUVEC, VCAM1 ELISA, cytokine-stimulated; actives raise or lower the signal. The essentials:
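Activity fitted in both directions relative to DMSO, with ELISA measurement of the surface marker on primary HUVEC (3C) at 24 h post-treatment; parallel SRB staining (0.1% SRB, TCA-fixed, 560 nm) flagged overt cytotoxicity.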

A short description of test [19]: BSK_4H_Eotaxin3: BioMAP Diversity Plus: 4H Assay for Eotaxin 3 Biomarker Activity (AID 2283000).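 Also: CCL26 protein level quantified by ELISA in parallel with SRB cytotoxicity check.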 To be noted: primary human endothelial cells (HUVEC); actives raise or lower the signal. The method in brief: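 ELISA quantitation of CCL26 (Eotaxin-3) protein from chemically dosed human vascular endothelial cells at 24 h; increases and decreases both scored relative to DMSO-treated baseline.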

Nuclear respiratory factor 1 (Homo sapiens), sequence (Q16656 whole entry, looked up): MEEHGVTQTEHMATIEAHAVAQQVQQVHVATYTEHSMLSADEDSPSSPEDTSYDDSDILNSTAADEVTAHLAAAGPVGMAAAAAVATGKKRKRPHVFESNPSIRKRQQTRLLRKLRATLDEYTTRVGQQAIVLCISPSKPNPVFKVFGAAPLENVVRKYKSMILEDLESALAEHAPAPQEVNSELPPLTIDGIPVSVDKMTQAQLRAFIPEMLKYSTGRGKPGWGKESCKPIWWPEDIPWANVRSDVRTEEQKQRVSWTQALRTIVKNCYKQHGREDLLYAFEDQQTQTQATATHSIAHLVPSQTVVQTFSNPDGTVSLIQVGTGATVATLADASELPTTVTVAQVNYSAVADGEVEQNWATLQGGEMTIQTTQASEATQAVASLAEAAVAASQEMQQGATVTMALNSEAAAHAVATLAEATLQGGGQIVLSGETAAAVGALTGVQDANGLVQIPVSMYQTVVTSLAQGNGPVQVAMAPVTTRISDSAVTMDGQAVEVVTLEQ
human Peroxisome Proliferator-activated Receptor alpha (PPARa), PPARA (gene 5465), sequence (Q07869 whole entry, looked up, the tested form may be a part): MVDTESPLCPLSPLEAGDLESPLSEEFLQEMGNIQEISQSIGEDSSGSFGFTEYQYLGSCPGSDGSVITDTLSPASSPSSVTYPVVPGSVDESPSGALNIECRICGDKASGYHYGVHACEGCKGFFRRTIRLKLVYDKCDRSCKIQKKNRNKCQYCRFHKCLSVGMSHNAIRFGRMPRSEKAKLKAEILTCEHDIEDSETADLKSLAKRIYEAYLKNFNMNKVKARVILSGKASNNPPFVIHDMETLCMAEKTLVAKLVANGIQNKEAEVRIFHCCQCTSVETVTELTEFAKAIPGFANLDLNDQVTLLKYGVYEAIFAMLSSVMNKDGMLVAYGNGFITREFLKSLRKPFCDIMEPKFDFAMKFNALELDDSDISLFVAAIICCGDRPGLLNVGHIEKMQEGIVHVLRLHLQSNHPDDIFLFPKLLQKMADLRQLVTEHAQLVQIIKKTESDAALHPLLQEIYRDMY
Cellular tumor antigen p53 (Homo sapiens), sequence (P04637 whole entry, looked up, the tested form may be a part): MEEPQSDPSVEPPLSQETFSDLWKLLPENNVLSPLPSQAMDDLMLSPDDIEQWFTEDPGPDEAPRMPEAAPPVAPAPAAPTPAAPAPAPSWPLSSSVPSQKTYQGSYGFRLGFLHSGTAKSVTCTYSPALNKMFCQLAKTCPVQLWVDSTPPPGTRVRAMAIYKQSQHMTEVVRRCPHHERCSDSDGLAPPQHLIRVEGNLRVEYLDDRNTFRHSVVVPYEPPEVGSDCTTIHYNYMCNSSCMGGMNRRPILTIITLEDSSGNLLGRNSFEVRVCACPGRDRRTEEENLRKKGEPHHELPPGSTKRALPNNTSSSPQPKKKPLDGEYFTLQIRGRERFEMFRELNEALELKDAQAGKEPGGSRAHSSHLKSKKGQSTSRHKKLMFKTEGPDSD
human Peroxisome Proliferator-activated Receptor delta (PPARd), PPARD (gene 5467), sequence (Q03181 whole entry, looked up): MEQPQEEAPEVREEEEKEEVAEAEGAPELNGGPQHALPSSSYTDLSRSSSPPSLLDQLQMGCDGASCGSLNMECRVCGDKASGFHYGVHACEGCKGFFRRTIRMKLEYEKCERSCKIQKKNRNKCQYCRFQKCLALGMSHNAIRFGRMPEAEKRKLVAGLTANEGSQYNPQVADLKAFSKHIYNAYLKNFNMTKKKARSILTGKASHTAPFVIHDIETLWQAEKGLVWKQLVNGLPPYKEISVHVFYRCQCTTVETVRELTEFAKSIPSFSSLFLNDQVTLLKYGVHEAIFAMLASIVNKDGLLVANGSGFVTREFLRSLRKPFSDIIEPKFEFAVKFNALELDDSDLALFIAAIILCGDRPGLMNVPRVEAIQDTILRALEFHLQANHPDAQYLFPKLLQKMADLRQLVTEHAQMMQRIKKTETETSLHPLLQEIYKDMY
Myc proto-oncogene protein (Homo sapiens), sequence (P01106 whole entry, looked up): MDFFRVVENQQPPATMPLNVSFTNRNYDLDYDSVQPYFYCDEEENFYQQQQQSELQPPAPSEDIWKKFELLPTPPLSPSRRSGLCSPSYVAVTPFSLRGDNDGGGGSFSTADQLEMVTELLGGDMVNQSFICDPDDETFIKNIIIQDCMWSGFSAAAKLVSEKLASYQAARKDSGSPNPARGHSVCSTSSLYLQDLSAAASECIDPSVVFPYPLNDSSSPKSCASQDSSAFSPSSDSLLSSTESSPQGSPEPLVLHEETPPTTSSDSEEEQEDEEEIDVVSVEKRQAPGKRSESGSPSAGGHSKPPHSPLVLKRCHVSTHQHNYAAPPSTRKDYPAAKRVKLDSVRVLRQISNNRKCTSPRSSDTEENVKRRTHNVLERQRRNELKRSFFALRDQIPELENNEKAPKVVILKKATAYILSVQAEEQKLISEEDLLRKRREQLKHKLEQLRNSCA
Oxysterols receptor LXR-beta (Homo sapiens), sequence (P55055 whole entry, looked up, the tested form may be a part): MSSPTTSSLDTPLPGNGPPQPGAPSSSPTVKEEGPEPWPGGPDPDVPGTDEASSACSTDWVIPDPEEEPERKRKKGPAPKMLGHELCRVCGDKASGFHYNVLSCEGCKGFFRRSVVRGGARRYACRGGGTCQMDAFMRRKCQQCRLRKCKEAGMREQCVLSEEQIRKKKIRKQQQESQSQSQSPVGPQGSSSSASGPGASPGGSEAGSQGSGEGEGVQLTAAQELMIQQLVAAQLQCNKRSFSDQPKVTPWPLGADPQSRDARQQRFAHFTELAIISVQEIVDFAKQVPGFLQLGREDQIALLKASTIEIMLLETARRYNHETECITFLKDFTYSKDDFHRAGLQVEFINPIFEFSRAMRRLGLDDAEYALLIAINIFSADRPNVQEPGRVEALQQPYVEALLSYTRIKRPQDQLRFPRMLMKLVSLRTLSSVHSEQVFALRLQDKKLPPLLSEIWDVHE
Hepatocyte nuclear factor 4-alpha (Homo sapiens), sequence (P41235 whole entry, looked up): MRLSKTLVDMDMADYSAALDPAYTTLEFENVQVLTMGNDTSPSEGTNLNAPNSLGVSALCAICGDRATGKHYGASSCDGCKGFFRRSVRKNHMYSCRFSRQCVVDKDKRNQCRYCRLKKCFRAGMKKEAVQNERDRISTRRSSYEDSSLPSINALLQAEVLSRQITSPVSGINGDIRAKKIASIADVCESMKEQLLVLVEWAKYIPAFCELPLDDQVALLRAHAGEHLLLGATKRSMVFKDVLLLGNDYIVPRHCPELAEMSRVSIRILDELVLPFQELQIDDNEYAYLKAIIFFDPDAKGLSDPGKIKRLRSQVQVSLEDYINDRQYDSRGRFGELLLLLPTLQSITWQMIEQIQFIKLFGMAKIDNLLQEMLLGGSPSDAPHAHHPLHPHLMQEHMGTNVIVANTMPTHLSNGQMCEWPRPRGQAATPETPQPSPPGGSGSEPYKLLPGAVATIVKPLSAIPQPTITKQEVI

Consider `Oc1cccc2c(O)cccc12`, for which the result in test [1], in [2], in test [3], in [4], in test [5] and in [6] was inactive. Also, the molecule was called inactive in test [7], in test [8], in [9], in [11], in [12] and in test [13]. Moreover, in test [14], the outcome was inactive. The AC50 in [10] is 8.25 µM (active).
`C=C(c1ccc(C(=O)O)cc1)c1cc2c(cc1C)C(C)(C)CCC2(C)C`: the molecule was called inactive in [1], in test [2], in test [3], in test [5], in [6] and in [7]. The molecule was classed as inactive in test [8], in [9], in test [10], in [11] and in test [14]. The half-maximal activity concentration (AC50) in [5] is 31 µM (active); in [8] it was 26 µM (active); in [9] it was 11.1 µM (active); in test [11], 11.1 µM (active); in [13] it was 33.6 µM (active).
With `CC(C)(c1ccc(Oc2ccc(N)cc2)cc1)c1ccc(Oc2ccc(N)cc2)cc1`, the call in test [1], in test [15], in [3], in [5], in test [6] and in test [7] was inactive. The molecule was classed as inactive in [8], in test [9], in [12] and in test [14]. Moreover, the AC50 in [10] was 3.71 µM (active).
In the case of `CC=O`, the molecule was classed as inactive in [1], in [5], in test [6], in test [8], in test [9] and in [10]. Also, the result in [11] and in test [12] was inactive.
On to `NS(=O)(=O)O`, for which the molecule was called inactive in [1], in test [15], in [3], in test [5], in test [6] and in test [7]. The molecule was called inactive in [8], in test [10], in test [11], in test [12], in [13] and in [14].
For `COCC1CCC(CO)CC1` (stereo unspecified), the outcome in test [1], in test [2], in test [5], in [6], in test [7] and in test [8] was inactive. The outcome in test [9], in [10] and in [12] was inactive.
`CCCCCCCCCCCC[N+](C)(C)Cc1ccccc1`: the outcome in test [15], in [2], in [3], in test [4], in test [5] and in test [6] was inactive. In addition, the outcome in test [7], in [8], in test [9], in [10], in test [11] and in test [13] was inactive. In addition, the result in test [14] was inactive. In addition, the half-maximal activity concentration (AC50) in test [5] is 11.1 µM (active); in [10], 9.38 µM (active); in test [11] it was 13.5 µM (active); in test [13] it was 68.2 µM (active).
Regarding `O=CC(F)(F)C(F)(F)C(F)(F)C(F)F`, the outcome in [1], in test [2], in test [3], in test [4], in [5] and in test [6] was inactive. Further, the call in [7], in test [8], in [9], in test [10], in [11] and in test [12] was inactive. The call in test [13] and in test [14] was inactive.
Regarding `C=CC(=C)CC/C=C(\C)CCC=C(C)C`, the result in [1], in test [2], in test [3], in [5], in test [6] and in [8] was inactive. Besides, the result in test [9], in test [11], in test [12], in test [16], in [17] and in test [18] was inactive. The result in test [19] and in test [14] was inactive. Further, in [10], the AC50 is 19 µM (active).
